An excerpt weighted towards active compounds, which were near 3.9% of everything screened.
esBAF inh = inhibitors of esBAF chromatin remodeling in mouse ES cells. Bmi1-luciferase knock-in reporter, 24 h; 100% = twice the neutral-well signal. 350,000 compounds, 2% hits. reporter increase, % at 12.5 µM; in the data active means activation above about 40%; inconclusive means no clear call, values can overlap the other calls;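 further: a rise in the Bmi1 reporter signal indicates esBAF inhibition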
HSF1 inh = HSF1 inhibition; AID 2098; activity change, negative = inhibition, % at 7.5 µM (by protocol); NIH3T3-HGL HSE-luciferase, MG132-induced, luminescence 8 h; stronger effect = lower value; 300,000 compounds, 0.77% hits;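 active means more than half of replicate wells show activity change below -50%, luminescence cut by over half; inconclusive means some wells, but at most half, below -50%; inactive means no replicate well below -50%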;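 further: luciferase reports HSF-1 transcriptional activity via heat shock element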
MITF act = activators of MITF-driven TRPM1 promoter activity in SK-MEL-5 cells. SK-MEL-5 TRPM1-promoter luciferase, 24 h; % of positive control, neutral wells = 0. 300,000 compounds, 0.75% hits. activation, % at 12.5 µM;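 active means mean activation of at least 80% with every replicate also reaching 80%; inconclusive means mean reaches 80% but some replicate falls short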
Wnt bcat act = Wnt/beta-catenin pathway activation; 300,000 compounds, 1.2% hits; activation, % at 9.35 µM; Wnt/beta-catenin reporter cell assay, activator, plate reader; in the data active means activation above about 30%, passing the limit was not always enough; inconclusive means no clear call, values can overlap the other calls
HSF1 activator = increases HSF-1 driven luciferase reporter signal. NIH3T3-HGL HSF-1 luciferase reporter, MG132, 8 h; 100% = twice DMSO control signal. activation, % at 9 µM. 300,000 compounds, 1.7% hits. AID 504408;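 active means mean replicate activation of at least 50% with a set share of replicates each reaching 50%; inconclusive means only one of those two conditions met; inactive means mean below 50% and too few replicates reaching it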
Large screens that a line does not name were inactive.

Cc1cccc(OCC(=O)Nc2ccc3c(c2)nc(CCN2CCCCC2)n3C)c1	HSF1 activator 84
COC(=O)c1ccc(O)cc1	none
Cc1ccc(C2=NCCn3c2c2ccc(C(F)(F)F)cc2[n+]3[O-])cc1	HSF1 inh -55.1
FC(F)(F)c1nnc2c(Sc3ccccn3)nc3ccccc3n12	esBAF inh 63
CCc1cc2c(=O)c(-c3cnn(-c4ccccc4)c3)coc2c(CN2CCOCC2)c1O	esBAF inh 54
CCCN1C[C@@H](C)[C@@H](OC)CN(C)C(=O)c2ccc(NC(=O)COC)cc2OC[C@H]1C	none (no result: HSF1 inh, MITF act, Wnt bcat act, HSF1 activator)
Cc1cc(/C=C(\C#N)C(=O)NCc2ccco2)c(C)n1C1CCCC1	esBAF inh 53, Wnt bcat act 39
COc1cccc(-c2c(C(=O)N/N=C(\C)c3ccc(Cl)s3)nnn2-c2nonc2N)c1	HSF1 activator 56
CC(=O)c1cccc(NC(=O)CN2CCN(Cc3ccccc3)CC2)c1	none
CCNC(=O)[C@@H]1[C@@H](CO)[C@@H]2Cn3c(ccc(C4=CCCC4)c3=O)[C@@H]2N1CC1CC1	none (no result: HSF1 inh, MITF act, Wnt bcat act, HSF1 activator)
COc1ccc(OCc2cc(C(=O)N(C)Cc3cc(C)no3)no2)c(Cl)c1	esBAF inh 48
Cc1cc(O)c(C(=O)/C=C/c2ccc(Cl)cc2)c(=O)o1	none (no result: MITF act)
CCCS(=O)(=O)N1CCc2cc(OC)c(OC)cc2C1	HSF1 inh -55
C[C@@H]1CN([C@@H](C)CO)C(=O)Cc2cc(NC(=O)C3CCCCC3)ccc2O[C@H]1CN(C)C(=O)NC1CCCCC1	none (no result: HSF1 inh, MITF act, Wnt bcat act, HSF1 activator)
COc1ccc2oc(C(=O)OCC(=O)Nc3ccc(C)c(S(=O)(=O)N4CCOCC4)c3)c(C)c2c1	esBAF inh 78.7 (no result: HSF1 inh, MITF act, HSF1 activator)
COc1cccc(C2C(C(=O)c3cc4ccccc4o3)=C(O)C(=O)N2c2cc(C)on2)c1OC (configuration not stated)	none (no result: esBAF inh, Wnt bcat act)
COc1cc(CNCCc2ccc(F)cc2)ccc1OCc1ccc(Cl)nc1	none (no result: Wnt bcat act)
COCCN(C(=O)CCc1ccc(OC)cc1)c1nnc(-c2ccncc2)s1	none (no result: esBAF inh)
Cc1cc2ncn(CCOc3ccccc3)c2cc1C	esBAF inh 83, HSF1 activator inconclusive (no result: Wnt bcat act)
CC(=O)c1ccc(OCc2cc(C(=O)NCC3CCCCO3)no2)cc1 (configuration not stated)	none (no result: esBAF inh)
CC(C)(C)NC(=O)C(c1cc2ccccc2o1)n1c(-c2ccc(-c3ccccc3)cc2)nc2ccccc21 (configuration not stated)	Wnt bcat act 50.7 (no result: esBAF inh, HSF1 inh, MITF act, HSF1 activator)
COc1ccc(NC(=O)N[C@@H]2C=C[C@H](CC(=O)NCc3ccccn3)O[C@@H]2CO)cc1	none (no result: HSF1 inh, MITF act, Wnt bcat act, HSF1 activator)
Cc1ccc(-c2ccc3c(c2)O[C@H](CN(C)C(=O)CC2CC2)[C@@H](C)CN([C@@H](C)CO)S3(=O)=O)cc1	none (no result: HSF1 inh, MITF act, Wnt bcat act, HSF1 activator)
COc1cc(/C=N/Nc2snc(SC)c2C#N)ccc1O	esBAF inh 60, HSF1 activator 75 (no result: Wnt bcat act)
O=C(Nc1ccc(Br)cc1)c1ccco1	esBAF inh 71, MITF act 91
C[C@@H]1CCCCO[C@H](CN(C)S(=O)(=O)c2cccs2)[C@H](C)CN([C@@H](C)CO)C(=O)c2cc(NC(=O)CCC(F)(F)F)ccc2O1	none (no result: HSF1 inh, MITF act, Wnt bcat act, HSF1 activator)
CN1N=C2c3ccccc3CCC2C1c1ccc(C(F)(F)F)cc1 (configuration not stated)	HSF1 inh -58 (no result: esBAF inh, MITF act, Wnt bcat act)
O=C1CCC/C(=N\NC(=O)c2ccc(COc3ccccc3-c3ccccc3)cc2)C1	HSF1 activator 72
C[C@H](CO)N1C[C@H](C)[C@@H](CN(C)S(C)(=O)=O)OCCCC[C@H](C)Oc2ccc(NC(=O)c3ccccc3)cc2C1=O	none (no result: HSF1 inh, MITF act, Wnt bcat act, HSF1 activator)
CN1C(=O)c2cc(NC(=O)c3ccc(F)cc3)ccc2OC[C@H]2O[C@H](CC(=O)NC3CCC3)CC[C@@H]21	none (no result: HSF1 inh, MITF act, Wnt bcat act, HSF1 activator)
C[C@H]1CN([C@@H](C)CO)S(=O)(=O)c2ccc(C#CC3CC3)cc2O[C@H]1CN(C)C	none (no result: HSF1 inh, MITF act, Wnt bcat act, HSF1 activator)
O=C(Nc1ccc(NC(=O)c2ccco2)cc1)c1ccco1	esBAF inh 46
COc1ccc(-c2cc(-c3cc(C)ccc3O)[nH]n2)cc1	HSF1 activator 264.5 (no result: esBAF inh)
O=C(CCl)N1CCN2C(=O)c3ccccc3C12c1ccc(Cl)cc1 (configuration not stated)	HSF1 activator 76 (no result: esBAF inh)
C[C@@H]1CN([C@H](C)CO)C(=O)c2cc(NS(=O)(=O)c3cn(C)cn3)ccc2O[C@H]1CN(C)S(=O)(=O)c1cccs1	none (no result: HSF1 inh, MITF act, Wnt bcat act, HSF1 activator)
Cc1ccc(S(=O)(=O)NCC[C@H]2CC[C@H](NC(=O)Nc3ccccc3F)[C@H](CO)O2)cc1	none (no result: HSF1 inh, MITF act, Wnt bcat act, HSF1 activator)
CCC1(C)Cc2c(sc3nc(SC)n(Cc4ccccc4)c(=O)c23)CO1 (configuration not stated)	esBAF inh 59.3 (no result: Wnt bcat act)
C[C@H](CO)N1C[C@H](C)[C@H](CN(C)Cc2ccccc2)OCCCC[C@H](C)Oc2ccc(NC(=O)Nc3ccc(F)cc3)cc2C1=O	none (no result: HSF1 inh, MITF act, Wnt bcat act, HSF1 activator)
O=C(NC(=S)Nc1ccc2c(c1)OCCO2)c1cccc(Br)c1	none (no result: esBAF inh, Wnt bcat act)
O=Cc1cn(-c2ccccc2)nc1-c1cccc([N+](=O)[O-])c1	esBAF inh 59 (no result: HSF1 inh, MITF act, HSF1 activator)
C[C@H](CO)N1C[C@H](C)[C@H](CN(C)C(=O)N[C@H](C)c2ccccc2)OCc2ccccc2-c2ccccc2C1=O	none (no result: HSF1 inh, MITF act, Wnt bcat act, HSF1 activator)
COc1ccc(C2c3ccc(O)cc3Oc3ncn(CCCO)c(=N)c32)cc1 (configuration not stated)	HSF1 activator 51 (no result: esBAF inh)
COc1ccc(-c2cn3cccnc3n2)cc1Br	MITF act 81 (no result: esBAF inh)
Oc1ccccc1-c1cc(-c2ccco2)[nH]n1	esBAF inh 62 (no result: Wnt bcat act)
C/C(=N\OCC(=O)Nn1c(=O)[nH]c2ccccc2c1=O)c1cccs1	HSF1 inh -58 (no result: esBAF inh)
O=C(Cc1c(Cl)cccc1Cl)OCc1ccccn1	esBAF inh 49, MITF act inconclusive
CC1SC(c2ccc(Cl)cc2)NC1=O (configuration not stated)	HSF1 activator 68 (no result: Wnt bcat act)
O=C(Nc1cc(-c2nc3ncccc3o2)ccc1Cl)c1ccc([N+](=O)[O-])o1	HSF1 activator 110
CC(=O)Nc1ccc2nc(-c3ccco3)[nH]c2c1	none (no result: esBAF inh)
COc1ccc(NC(=O)N(C)C[C@@H]2OCCCC[C@H](C)Oc3ccc(NC(=O)Cc4ccccc4)cc3C(=O)N([C@H](C)CO)C[C@@H]2C)cc1	none (no result: HSF1 inh, MITF act, Wnt bcat act, HSF1 activator)
CC=Cc1ccc2n(c1=O)C[C@@H]1[C@@H](CO)[C@H](C(=O)Nc3ccc(-c4ccccc4)cc3)N(C)[C@H]21 (mixture of isomers)	esBAF inh 61.1 (no result: HSF1 inh, MITF act, Wnt bcat act, HSF1 activator)
C[C@@H]1CN([C@@H](C)CO)C(=O)c2cc(C#CC3(O)CCCC3)cnc2O[C@H]1CN(C)C	none (no result: HSF1 inh, MITF act, Wnt bcat act, HSF1 activator)
CN1CCN(C(=O)C[C@@H]2CC[C@H]3[C@@H](COC[C@H](O)CN3Cc3cccc(F)c3)O2)CC1	none (no result: HSF1 inh, MITF act, Wnt bcat act, HSF1 activator)
Cc1nn(-c2cccc(C(F)(F)F)c2)c(Cl)c1/C=N/Nc1cccc(C(=O)O)c1	HSF1 inh -73 (no result: esBAF inh)
Cc1ccccc1NC(=O)CSc1nc(Nc2ccccc2)nc(N2CCOCC2)n1	HSF1 activator 74 (no result: esBAF inh, Wnt bcat act)
Cn1nccc1C(=O)Nc1ccc(Cl)cc1	esBAF inh 48
CO[C@H]1CN(C)C(=O)c2ccc(NC(=O)Nc3cccc(F)c3)cc2OC[C@@H](C)NC[C@H]1C	none (no result: HSF1 inh, MITF act, Wnt bcat act, HSF1 activator)
CN=C1S/C(=C\c2ccc(N3CCCC3)c(F)c2)C(=O)N1C	HSF1 activator inconclusive

Screens from PubChem BioAssay.
